In PubChem BioAssay (Tox21):
Where “and” joins values, the source holds several entries; their conditions need not be identical. Equal values may be shown once. Inconclusive results are not listed. Calls of active or inactive are those of the source. Unless noted, calls follow the shape of the dose curve; as a rule, active = well fitted curve in the direction sought with a large enough effect in the repeat runs; inconclusive = weak or mixed curves; inactive = no such curve, though single readings can be large; an effect the other way counts as inactive or inconclusive.

How the values were obtained:
[1] = qHTS assay to identify small molecule agonists of H2AX - cell viability counter screen (AID 1224847; calls by dose curve;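 also: wild-type CHO-K1 cells; top concentration of the series differs between compounds; nearly all actives have a fitted effect of over 30% in size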)
Summary of the method: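 For this counter screen, overnight-attached CHO-K1 cells received test compounds (15 concentrations, 0.76% DMSO final); 3 hr later at 37C, CellTiter-Glo reagent was added and luminescence recorded after 30 min at room temperature.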

[2] = qHTS RealTime-Glo MT Cell Viability Assay in HepG2 cells - 24 hour (AID 1224867); also: nearly all actives have a fitted effect of over 50% in size
Summary of the method: (§1)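 Tox21 10K library screened in qHTS format on HepG2 cells carrying RealTime-Glo reagents. Compounds were added after a 5 h preincubation, and the luminescent signal from continuous culture was measured repeatedly during 40 h treatment.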

[3] = qHTS RealTime-Glo MT Cell Viability Assay in HEK293 cells - 32 hour (AID 1224868); also: top concentration of the series differs between compounds; nearly all actives have a fitted effect of over 50% in size
Summary of the method: (§2)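 Luminescence generated by NanoLuc from substrate produced by living HEK293 cells served as the viability signal. Each value reflects the reading at its stated time point during continuous 40 h compound exposure at 37 C.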

[4] = A CellTox Green Cytotoxicity Assay to monitor cytotoxicity in HEK293 cells - 0 hour (AID 1224869); also: nearly all actives have a fitted effect of over 50% in size
Summary of the method: (§3)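 Tox21 screen in HEK293: membrane-impermeant cyanine dye fluoresces on binding dead-cell DNA; compound pinned 5 h post-seeding, plates held at 37 C, signal read repeatedly through 40 h.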

[5] = qHTS RealTime-Glo MT Cell Viability Assay in HepG2 cells - 40 hour (AID 1224870); also: nearly all actives have a fitted effect of over 50% in size
Summary of the method: (§4)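 HepG2 cells mixed with RealTime-Glo MT reagents (NanoLuc plus cell-permeant prosubstrate) were seeded at 600 cells/well, incubated 5 h at 37 C/5% CO2, then pinned with compounds in DMSO; nonlytic luminescence tracked viability during 40 h treatment.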

[6] = A CellTox Green Cytotoxicity Assay to monitor cytotoxicity in HEK293 cells - 40 hour (AID 1224871); also: nearly all actives have a fitted effect of over 45% in size
Summary of the method: as §3

[7] = qHTS RealTime-Glo MT Cell Viability Assay in HepG2 cells - 8 hour (AID 1224873); also: nearly all actives have a fitted effect of over 55% in size
Summary of the method: as §4

[8] = qHTS RealTime-Glo MT Cell Viability Assay in HEK293 cells - 40 hour (AID 1224874); conditions: RealTime-Glo luminescence; max response: active compounds read low; also: nearly all actives have a fitted effect of over 50% in size
Summary of the method: (§5)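 HEK293 + NanoLuc + prosubstrate, 600 cells/well; 5 h, 37 C/5% CO2; compound 23 nL in DMSO by pintool; 37 C; luminescence read at 0, 8, 16, 24, 32 and 40 h time points.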

[9] = A CellTox Green Cytotoxicity Assay to monitor cytotoxicity in HEK293 cells - 24 hour (AID 1224875); also: series mostly up to about 77 µM; nearly all actives have a fitted effect of over 45% in size
Summary of the method: as §3

[10] = A CellTox Green Cytotoxicity Assay to monitor cytotoxicity in HepG2 cells - 16 hour (AID 1224876); also: nearly all actives have a fitted effect of over 45% in size
Summary of the method: (§6)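 Measurements at 0, 8, 16, 24, 32 and 40 h of treatment captured CellTox Green fluorescence in HepG2 cells that had been co-plated with reagent and preincubated 5 h at 37 C/5% CO2.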

[11] = qHTS RealTime-Glo MT Cell Viability Assay in HepG2 cells - 32 hour (AID 1224877); also: nearly all actives have a fitted effect of over 55% in size
Summary of the method: as §1

[12] = A CellTox Green Cytotoxicity Assay to monitor cytotoxicity in HepG2 cells - 24 hour (AID 1224878); also: nearly all actives have a fitted effect of over 45% in size
Summary of the method: as §6

[13] = A CellTox Green Cytotoxicity Assay to monitor cytotoxicity in HepG2 cells - 40 hour (AID 1224879); also: nearly all actives have a fitted effect of over 40% in size
Summary of the method: as §6

[14] = qHTS RealTime-Glo MT Cell Viability Assay in HEK293 cells - 0 hour (AID 1224880)
Summary of the method: as §5

[15] = A CellTox Green Cytotoxicity Assay to monitor cytotoxicity in HEK293 cells - 32 hour (AID 1224881); also: nearly all actives have a fitted effect of over 40% in size
Summary of the method: as §3

[16] = A CellTox Green Cytotoxicity Assay to monitor cytotoxicity in HepG2 cells - 0 hour (AID 1224882); also: nearly all actives have a fitted effect of over 35% in size
Summary of the method: as §6

[17] = A CellTox Green Cytotoxicity Assay to monitor cytotoxicity in HepG2 cells - 32 hour (AID 1224883); also: nearly all actives have a fitted effect of over 50% in size
Summary of the method: as §6

[18] = qHTS RealTime-Glo MT Cell Viability Assay in HEK293 cells - 16 hour (AID 1224872)
Summary of the method: as §2
% is scaled to controls: 0 for no effect and ±100 for the full control effect.

c1ccc2scnc2c1
inactive: Potency [1] | outcome [2] | Potency [3] | outcome [4] | outcome [5] | Potency [6] | outcome [7] | max response [8] 13.8% and 1.41% | Potency [9] | Potency [10] | outcome [11] | Potency [12] | Potency [13] | Potency [14] | Potency [15] | outcome [16] | Potency [17]

C#CCN(C)Cc1ccccc1
inactive: Potency [1] | outcome [2] | outcome [4] | outcome [5] | Potency [6] | Potency [18] | outcome [7] | max response [8] -0.876% and -0.317% | Potency [10] | outcome [11] | Potency [12] | Potency [13] | Potency [14] | Potency [15] | outcome [16] | Potency [17]

O=c1[nH]c(=O)n([C@H]2CCCO2)cc1F
inactive: Potency [1] | outcome [2] | outcome [4] | outcome [5] | Potency [6] | Potency [18] | outcome [7] | max response [8] -9.43% and 1.8% | Potency [10] | outcome [11] | Potency [12] | Potency [13] | Potency [14] | Potency [15] | outcome [16] | Potency [17]

CCCCN(CCCC)CCCC
inactive: Potency [1] | outcome [2] | Potency [3] | outcome [4] | outcome [5] | Potency [6] | Potency [18] | outcome [7] | max response [8] 6% and 4.07% | Potency [9] | Potency [10] | outcome [11] | Potency [12] | Potency [13] | Potency [14] | Potency [15] | outcome [16] | Potency [17]

CCCCCOC(C)=O
inactive: Potency [1] | outcome [2] | Potency [3] | outcome [4] | outcome [5] | Potency [6] | Potency [18] | outcome [7] | max response [8] -23.8% and 1.43% | Potency [9] | Potency [10] | outcome [11] | Potency [12] | Potency [13] | Potency [14] | Potency [15] | outcome [16] | Potency [17]

c1c[nH]cn1
inactive: Potency [1] | outcome [2] | Potency [3] | outcome [4] | outcome [5] | Potency [6] | Potency [18] | outcome [7] | max response [8] 11.4% and 19.2% | Potency [9] | Potency [10] | outcome [11] | Potency [12] | Potency [13] | Potency [14] | Potency [15] | outcome [16] | Potency [17]

CC1CCC2CC1C2(C)C (centres undefined)
inactive: Potency [1] | outcome [2] | outcome [4] | outcome [5] | Potency [6] | Potency [18] | max response [8] -4.21% and 10.8% | Potency [9] | Potency [10] | outcome [11] | Potency [12] | Potency [13] | Potency [14] | Potency [15] | outcome [16] | Potency [17]

Cc1ccc(N(C)C)cc1
inactive: Potency [1] | outcome [2] | Potency [3] | outcome [4] | outcome [5] | Potency [6] | Potency [18] | max response [8] 0.353% and -2.55% | Potency [10] | outcome [11] | Potency [12] | Potency [13] | Potency [14] | Potency [15] | outcome [16] | Potency [17]

Cc1ccc(S(N)(=O)=O)cc1
inactive: Potency [1] | outcome [2] | Potency [3] | outcome [4] | outcome [5] | Potency [6] | Potency [18] | max response [8] 1.64% | Potency [9] | Potency [10] | outcome [11] | Potency [12] | Potency [13] | Potency [14] | Potency [15] | outcome [16] | Potency [17]

CCCC(C)=O
inactive: Potency [1] | outcome [2] | Potency [3] | outcome [4] | outcome [5] | Potency [6] | outcome [7] | max response [8] 3.18% and 6.23% | Potency [9] | Potency [10] | outcome [11] | Potency [12] | Potency [13] | Potency [14] | Potency [15] | outcome [16] | Potency [17]

CCCCOC(=O)COc1ccc(Cl)cc1Cl
inactive: Potency [1] | outcome [2] | Potency [3] | outcome [4] | outcome [5] | Potency [6] | Potency [18] | outcome [7] | max response [8] -3.14% and 1.1% | Potency [10] | outcome [11] | Potency [12] | Potency [13] | Potency [14] | Potency [15] | outcome [16] | Potency [17]

CCCCCCCCCCCCOCCO
inactive: Potency [1] | outcome [2] | Potency [3] | outcome [4] | outcome [5] | Potency [6] | Potency [18] | outcome [7] | max response [8] -14.2% and -3.69% | Potency [9] | Potency [10] | outcome [11] | Potency [12] | Potency [13] | Potency [14] | Potency [15] | outcome [16] | Potency [17]
